# Compound activity (PubChem BioAssay)
# Pf growth 96h – P. falciparum growth inhibition at 96 hour, primary screen for plastid delayed-death inhibitors; P. falciparum luciferase reporter growth, 96 h; Potency, µM (top dose mostly 28.7 µM), inactives show at the top dose activity change, negative = inhibition, actives largely listed as inhibitors; actives 6.9% (n = 320,000); AID 504834; also: % is scaled to controls: 0 for no effect and ±100 for the full control effect
#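 Readout is luminescence from an integrated firefly luciferase in P. falciparum. Red cells, 2% hematocrit and 0.05% parasitemia final, were cultured with compound through two parasite generations (96 hours) at 37 C, 5% CO2.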
# Sm TGR inh – blocks Schistosoma mansoni thioredoxin glutathione reductase. purified TGR, DTNB reduction, TNB absorbance 405 nm. Q962Y6. Potency, µM (top dose mostly 114 µM), for inactives: at the highest dose activity change, negative = inhibition, actives largely listed as inhibitors. actives 3% (n = 360,000); also: % is scaled to controls: 0 for no effect and ±100 for the full control effect; nearly all actives have a fitted effect of over 60% in size
#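 Kinetic colorimetric format: TGR-catalysed, NADPH-driven DTNB reduction monitored via TNB absorbance. Enzyme dispensed at 20 nM; compound exposure 15 min at room temperature before reaction start.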
# SARS PLP yeast – blocks SARS-CoV papain-like protease in a yeast assay | S. cerevisiae expressing SARS-CoV PLpro, growth rescue | Potency, µM (doses to about 32.9 µM), inactives show top-dose activity, positive = growth rescue, most hits filed as activators | actives 0.19% (n = 330,000) | AID 485353; calls by dose curve; also: 0% is about no effect; nearly all actives have a fitted effect of over 55% in size
# Pf growth 48h – P. falciparum growth inhibition at 48 hours (one generation); P. falciparum luciferase growth in erythrocytes, 48 h; Potency, µM (highest dose often 28.7 µM), inactives show top-dose activity change, negative = inhibition, hits mostly inhibitors; actives 5.9% (n = 310,000); also: % is scaled to controls: 0 for no effect and ±100 for the full control effect
#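 First compound was added to culture medium, then infected red cells at 0.1% parasitemia and 2% hematocrit (final). After incubation at 37 C under 5% CO2, luciferase detection reagent was dispensed and light output recorded.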
# * hit, by the source's call; ? = inconclusive; · = no result given; [ ] = remark or other dose. This is a sample that favours compounds with a hit; in the whole collection about 12% have one here. Unless noted, calls follow the shape of the dose curve; as a rule, active = well fitted curve in the direction sought with a large enough effect; inconclusive = small, poorly fitted or top-dose-only effect, or another doubt; inactive = no such curve, though single readings can be large; an effect the other way counts as inactive or inconclusive. Potency is read from the fitted curve at half-maximal effect.
SMILES,Pf growth 96h,Sm TGR inh,SARS PLP yeast,Pf growth 48h
COc1ccc(-c2cc(C(=O)OCC(=O)N3CCOCC3)c3ccccc3n2)cc1,·,·,-69%,·
Cc1csc(C)[n+]1CC(=O)c1ccccc1,6.6µM*,-3%,2%,?
COc1ccc(C2c3cc(OC)c(OC)cc3CCN2C(=O)c2ccccc2)cc1OC (stereo unspecified),2.1µM*,7%,?,?
COc1ccc(C#Cc2c(C=O)n(C)c3ccccc23)cc1,?,-1%,-3%,?
COc1ccc(C(=O)CSc2nnc(-c3ccoc3C)n2CC2CCCO2)cc1 (stereo unspecified),4%,45µM*,13%,-13%
COc1ccc(OC)c(N(C)S(=O)(=O)c2cc3c(cc2C)NC(=O)CO3)c1,0%,4%,3%,?
O=C1c2ccccc2C(=O)N1CC(=O)N1c2ccccc2Sc2ccc(C(F)(F)F)cc21,-1%,-4%,-39%,9%
COc1ccc(OC)c(NC(=O)CSc2ccc(-c3sc(C)nc3C)nn2)c1,·,4%,·,·
CC(C)CCNC(=O)c1sc2ccc(S(=O)(=O)N3CCCCC3)cc2c1N,0%,-2%,5%,13µM*
Cc1c(C(=O)N2CCN(c3ccc(F)cc3)CC2)sc2ncnc(N3CCN(c4ccccn4)CC3)c12,12%,0%,2%,10µM*
O=c1c(C=NCc2cccs2)c(O)n(C2CCCCC2)c(=O)n1C1CCCCC1,?,3%,5%,·
CCCCN(C)C(=O)c1ccc2c(c1)N(Cc1ccc(F)cc1)C(=O)c1ccccc1S2(=O)=O,·,-15%,·,·
Cc1nn(-c2ccccc2)c(N)c1C(c1ccccc1)c1c(C)nn(-c2ccccc2)c1N,13µM*,-16%,4%,?
CC(C)CN1CCN(Cc2cn(C)c3ccccc23)CC1CCO (stereo unspecified),?,89µM*,-9%,-7%
COc1cccc(N2C(=O)C(CC(=O)Nc3cccc(F)c3)N(C(C)C)C2=O)c1 (stereo unspecified),·,-3%,·,·
COc1ccc(-c2cc(C(=O)N3CCCCCC3)c3cc(C)ccc3n2)cc1,13µM*,0%,-7%,?
CSc1c(CC(=O)NCCCO)n(Cc2ccccc2)c2ccccc12,9.3µM*,0%,-4%,-14%
COc1ccc(CNC(=O)c2ccc(-c3ccccc3)cc2)cc1,52%,-3%,3%,11%
O=C(O)CCc1ccc(-c2ccc(Cl)cc2)n1CC(=O)Nc1ccccc1,13%,?,1%,·
CCC(CC)C(=O)Nc1cc([N+](=O)[O-])ccc1F,?,1%,-22%,6%
Cc1ccc(C(=O)c2oc3ccccc3c2NC(=O)COc2ccccc2Cl)cc1,·,0%,·,·
O=C1CC(=C(c2ccccc2)c2ccccc2)C(=O)N1CCCN1CCN(c2cccc(Cl)c2)CC1,3%[5.75 µM],2%,4%,-17%
CCCCCSc1cc(O)c(C(CNC)C(C)C)cc1OC (stereo unspecified),0.47µM*,1%,-2%,0.41µM*
Nc1ncnc(Sc2ccc(Cl)cc2)c1[N+](=O)[O-],25%,?,5%,?
CC(C)CC(=O)NC(Nc1ccccc1F)C(Cl)(Cl)Cl (stereo unspecified),10µM*,6%,4%,-5%
SMILES,Pf growth 96h,Sm TGR inh,SARS PLP yeast,Pf growth 48h
Fc1ccc(CNC(=S)NCc2cccc(Cl)c2)cc1,10µM*,-5%,-1%,?
O=C(Nc1cccc(-c2nc3ccccc3[nH]2)c1)c1ccco1,15µM*,-19%,-5%,?
COc1ccc(CCNc2cc(N3CCN(C(=O)c4ccc(C)cc4)CC3)ccc2[N+](=O)[O-])cc1OC,?,-9%,0%,?
Cc1ccc(SCC(=O)Nc2ccc(-c3nc4ccccc4[nH]3)cc2)cc1,41%,-2%,4%,12µM*
COc1ccc(CNC(NC(=O)c2ccccc2)(C(F)(F)F)C(F)(F)F)cc1,?,-21%,-10%,12µM*
Nc1c(C(=O)NCCc2ccc(Cl)cc2)sc2ccc(S(=O)(=O)N3CCCCC3)cc12,?,7%,-12%,10µM*
Cn1nc(C(=O)NCC2CCCO2)c2ccccc2c1=O (stereo unspecified),·,3%,2%,14%
C=CCSC1=N/C(=C\c2ccc3c(c2)OCO3)C(=O)S1,0.41µM*,0%,-3%,-2%
COc1cc(Cl)c(C)cc1Nc1nc2ccccc2nc1NS(=O)(=O)c1ccccc1,·,-2%,·,·
COc1ccc(CNS(=O)(=O)c2cc3c(cc2Cl)NC(=O)CO3)cc1,33%,3%,-3%,-7%
Cc1ccc(-c2nn3c(-c4ccccc4)nnc3c3ccccc23)cc1,·,-4%,·,·
CSCCCNC(=S)N1CCN(c2ccc(C(C)=O)cc2)CC1,12µM*,2%,-2%,?
CN(C[C@H](c1ccccc1)N(C[C@H](Cc1ccccc1)N(CCc1ccccc1)N=O)N=O)N=O,12µM*,?,0%,?
Cc1cc(OCC(=O)NNC(=O)CCc2ccccc2)ccc1Br,?,23%,10%,-4%
CC1CCCCN1S(=O)(=O)c1ccc2c(c1)oc(=O)n2CC(=O)Nc1ccc(Cl)cc1 (stereo unspecified),·,0%,·,·
Cc1oc2c(cc(NS(=O)(=O)c3cccs3)c3ccccc32)c1C(=O)OC(C)C,9.3µM*,0%,13%,?
O=C(CCn1c(=O)oc2ccccc21)n1c(=O)oc2ccccc21,25%,16µM*,-3%,0%
COc1cc2ccccc2cc1C(=O)Nc1nccs1,78%,-4%,-12%,149%
O=c1c(C=NCCN2CCNCC2)c(O)n(C2CCCCC2)c(=O)n1C1CCCCC1,?,-6%,-1%,13µM*
O=C(NCc1ccccc1CN1CCCC1)c1cccc(N2CCCC2=O)c1,4.1µM*,-14%,0%,?
Cc1ccc(-c2nn(-c3ccc(F)cc3)c3c2cnc2cc(F)c(F)cc23)cc1,·,-1%,·,·
COc1ccc([C@H]2[C@H](C(=O)OC(C)(C)C)N3N=Cc4ccccc4C3C23C(=O)c2ccccc2C3=O)cc1OC (stereo partly specified),9.3µM*,?,0%,10µM*
COc1cc(OC)c2c(C)cc(=O)oc2c1C(CCN1CCOCC1)c1ccc(N(C)C)cc1 (stereo unspecified),?,?,0%,10µM*
COCCNC(=O)CCCn1c(SCC(=O)c2ccc(F)cc2)nc2c(sc3ccccc32)c1=O,·,-1%,·,·
